proKLK7 act: proKLK7 (human) activation, primary screen | AID 652039 | purified proKLK7, EDANS-DABCYL substrate fluorescence; 100% is mature enzyme control, 0% vehicle | actives 0.9% (n = 370,000) | activation, % at 7 µM | P49862;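 active = activation above the mean of all tested compounds plus 3 SD, computed per campaign excluding outliers beyond control limits, cut at about 13% in these data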
ADAM10 inh: inhibits human ADAM10; O14672; recombinant ADAM10, EDANS/DABCYL FRET peptide cleavage, 3 h; inhibition, % at 7 µM; actives 0.62% (n = 370,000); AID 720582;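 active = inhibition above a per-campaign cutoff equal to the mean of compounds falling between control-based bounds plus 3 SD, cut at about 20% in these data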;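 also: 0% = DMSO wells while the 100% control is not disclosed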
rCAG RNA binder: molecules binding r(CAG) RNA repeats; r(CAG) RNA repeat, TO-PRO-1 dye displacement fluorescence; inhibition, % at 3 µM; actives 1.3% (n = 370,000); AID 651821;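 active = inhibition above the plate cutoff, the mean of all test compounds on that plate plus 3 SD, cut at about 35% in these data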;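 also: 0% = DMSO alone and 100% = 100 µM mitoxantrone as full dye displacement; higher means more dye released from RNA so lower well fluorescence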
AHR act: activates the human aryl hydrocarbon receptor; P35869; AHR-responsive luciferase reporter cells, luminescence; activation, % at 5 µM; actives 2.5% (n = 320,000); AID 2796; in the data active = activation above about 47%;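 also: 0% = vehicle wells and 100% = reference agonist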
NR3A LBD binder: modulates the human NR3A ligand-binding domain; Tm shift relative to glycine control, % at 25 µM; NR3A LBD differential scanning fluorimetry, Tm shift; 0% = protein alone, 100% = glycine-bound protein; actives 2.5% (n = 340,000);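 active = melting temperature shift of at least 10% of the positive control shift, at one fixed dose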
ADAM17 inh: inhibits human ADAM17 | P78536 | recombinant ADAM17, EDANS/DABCYL FRET peptide cleavage | inhibition, % at 6.95 µM | actives 0.83% (n = 370,000) | AID 720648;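 active = inhibition above the mean of compounds lying between control limits plus 3 SD, set per campaign, cut at about 8.5% in these data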;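 also: 0% = DMSO-only wells as the low control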
An asterisk follows results filed as active; i = inactive; nt = not tested or not shown; ! = repeats disagree. Sampled rows, rich in hits. Any-hit rate of the full collection: about 7%.

SMILES	proKLK7 act	ADAM10 inh	rCAG RNA binder	AHR act	NR3A LBD binder	ADAM17 inh
Cc1sc2ncnc(N[C@@H](Cc3c[nH]c4ccccc34)C(=O)O)c2c1C	0	-2	15	48*	-6	4
O=C(c1ccccc1)C1C(c2ccccc2)C1[N+](=O)[O-] (configuration not stated)	0	2	2	2	-1	-1
Cc1cc(/C=C2/NC(=O)NC2=O)c(C)n1-c1ccncc1	1	-5	2	26	-3	-6
COc1ccccc1Cc1c(-c2ccc(OC)c(OC)c2)nc2c(Cl)cc(C(F)(F)F)cn12	-67	-84	7	nt	nt	-17
COc1ccc(OC)c(S(=O)(=O)NC(=O)C2(C)CCN2C(=O)Cc2ccccc2Cl)c1 (configuration not stated)	0	-13	4	nt	nt	-4
CC(=O)OC(/C(O)=C(\C#N)c1nc2ccccc2[nH]1)c1ccccc1 (configuration not stated)	0	10	9	49*	1	4
O=C(CSc1nc2ccccc2o1)N1N=C(c2cccs2)CC1c1ccc(F)cc1 (configuration not stated)	0	-2	3	14	-1	-1
C[n+]1c(-c2ccccc2)cc2c(=Cc3ccccc3)c3ccccc3n21	-3	-181	10	nt	-6	-48
COc1cccc(-c2cccc3c2NC(=O)C3(C)Cc2cccc(F)c2)c1 (configuration not stated)	-1	7	0	nt	nt	3
Nc1nn2c(-c3ccccc3)cc(=O)[nH]c2c1N=Nc1ccc(O)cc1	0	-4	19	2	27*	-4
CC(=O)OCCC(CC(C)C)NC(=O)[C@H](CC(C)C)NC(=O)OCc1ccccc1 (some centres not stated)	nt	0	nt	nt	nt	-3
O=C(c1ccncc1)c1ccc(NS(=O)(=O)c2ccc(Br)s2)cc1	0	-2	31	0	-5	-1
O=C(Nc1ccc(F)c(Cl)c1)C1CCCN(c2cnccn2)C1 (configuration not stated)	1	-42	0	73*	1	-11
O=S1(=O)N[C@@H](Cc2ccccc2)COc2cc(N3CC[C@H](O)C3)ccc21	0	-13	0	nt	nt	-5
COc1ccc(CCNC(=O)C/C(C)=N/NC(=O)C23CC4CC(CC(C4)C2)C3)cc1OC	0	5	4	4	30*	8
C/C(CCc1oc2ccc(Br)cc2c1-c1ccc(C)o1)=N/O	1	1	3	56*	-12	-1
Cc1ccc(Sc2cnn(-c3ccccc3)c(=O)c2Cl)cc1	-1	1	3	61*	-1	-1
CC(=O)c1c(C)[nH]c(C(=O)Nc2ccc(C)c(S(=O)(=O)Nc3ccc(C)cc3C)c2)c1C	1	13	13	26	1	4
O=S(=O)(c1ccc2ccccc2c1)N1CCN(C(=S)Nc2ccc(F)c(Cl)c2)CC1	0	11	32	2	19*	3
Cc1cccc(OCC(=O)N2CCC3(CC2)CC(=O)c2ccccc2O3)c1	0	-75	-7	0	0	-28
CCOc1ccccc1NC(=O)c1ccc2nc[nH]c2c1	0	5	2	-13	-5	0
COc1ccc(NS(=O)(=O)c2ccc(-n3nnc4ccccc43)c([N+](=O)[O-])c2)cc1	0	7	19	-1	4	1
COc1ccc(/C=C/c2nc3cc(-c4ccccc4)ccc3o2)cc1O	-5	-60	10	3	17*	-25
CCC1=C(OC(=O)c2ccccc2)C(C)(C)C(c2ccccc2)OC1=O (configuration not stated)	1	5	-2	-3	14*	2
O=C(Nc1ccc2c(c1)oc1ccccc12)c1ccc(Br)o1	-20	5	15	17	29*	0
SMILES	proKLK7 act	ADAM10 inh	rCAG RNA binder	AHR act	NR3A LBD binder	ADAM17 inh
C[C@H]1COc2cc(Br)ccc2S(=O)(=O)N1Cc1cn(Cc2ccccc2)nn1	0	-6	5	nt	nt	-3
COc1ccc([N+](=O)[O-])cc1NC(=O)Nc1cccc(Cl)c1	0	11	15	5	29*	2
Cc1ccc(/C=N/NC(=O)c2ccc(C(=O)N/N=C/c3ccc(C)s3)o2)s1	-10	0	5	37	28*	-2
O=C(Cn1c(-c2cncs2)nc2ccccc21)NC1CCCCC1	-1	-7	1	nt	nt	2
Cc1cccc(N2CCN(C(=O)c3cc4c(=O)n(C)c5ccccc5c4n3C)CC2C)c1 (configuration not stated)	nt	nt	nt	68*	-1	nt
COc1ccc(/C=C/C(O)=C2/C(=O)N(C)C3(C)CC2c2ccccc2O3)cc1 (configuration not stated)	0	2	1	14	4	1
NC(=S)Nc1ccc(Oc2ccc(NC(N)=S)cc2)cc1	0	6	-2	1	14*	-3

Compound activity from PubChem BioAssay.
